For 4 compounds, z-score and composite z-score results are on record in PubChem BioAssay.

Activity calls are given as the source filed them.

Test [1] can be described thus: optical density shifts of acrAB sulA E. coli – strain DRC41, OD650, 48 h, E. coli filamentation inducer project, primary screen (AID 1152).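 Note: E. coli MC1000 strain DRC41 lacking acrAB efflux pump and sulA.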 The settings on record: higher = more signal, called active from +8 up or from −8 down.
A short description of test [2]: probe aLefty1 binding on compound microarray – biochemical, small-molecule microarray, 635/667 nm fluorescence, primary screen (AID 1153).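 Note: score merges spot fluorescence with signal-to-noise ratio from the scanned slide images.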 The settings on record: higher = more signal.
Test [3] is described as follows: plasmodial surface anion channel blockers, osmotic lysis – cell-based, P. falciparum Indochina, OD700, 1 h, primary screen (AID 1154). The settings on record: P. falciparum Indochina infected RBC osmotic lysis, higher = more signal, called active from +8 up or from −8 down.
Test [4] is described as follows: plasmodial surface anion channel blockers, osmotic lysis – cell-based, P. falciparum Indochina, OD700, 2 h, primary screen (AID 1155).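 Note: lysis reports solute entry through the parasite surface anion channel PSAC.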 The settings on record: P. falciparum Indochina infected erythrocytes, higher = more signal, called active from +8 up or from −8 down.
Test [5] can be described thus: changes in parasitized red cell lysis, either direction – P. falciparum Indochina, OD700, 3 h, PSAC antagonist project, primary screen (AID 1156). The settings on record: P. falciparum-infected erythrocytes, osmotic lysis, higher = more signal, called active from +8 up or from −8 down.
Test [6] is described as follows: plasmodial surface anion channel blockers, osmotic lysis – cell-based, P. falciparum Indochina, OD700, 18 h, primary screen (AID 1157). To be noted: P. falciparum Indochina infected erythrocytes, osmotic lysis OD700, 18 h; higher = more signal, called active from +8 up or from −8 down.
A short description of test [7]: S6 kinase pathway phospho-S6 level changes – cell-based, A549, cytoblot, luminescence, serum-stimulated, primary screen (AID 1158).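 Note: serum-stimulated A549 lung adenocarcinoma cells; signal is phosphorylated S6 detected by cytoblot immunostaining with HRP secondary.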 The settings on record: 5 h, higher = more signal.
In test [8] the target is NADPH oxidase 2 (Homo sapiens) (UniProt P04839). The test can be described thus: compounds shifting NOX2 Amplex Red fluorescence – cell-based, HEK293-NOX2, PMA-stimulated, NOX inhibitor project, primary screen (AID 1159). Note: test concentration not given here. The settings on record: 45 min, higher = more signal, called active from +8 up or from −8 down.
Test [9] has as its target NADPH oxidase 4 (Homo sapiens) (UniProt Q9NPH5). The test can be described thus: compounds shifting NOX4 Amplex Red fluorescence – cell-based, HEK293-NOX4, tetracycline-induced, NOX inhibitor project, primary screen (AID 1160). The settings on record: HEK293-NOX4, Amplex Red H2O2 fluorescence, 45 min; higher = more signal, called active from +8 up or from −8 down.
The target in test [10] is NADPH oxidase 5 (Homo sapiens) (UniProt Q96PH1). The test can be described thus: compounds shifting NOX5 Amplex Red fluorescence – cell-based, HEK293-NOX5, NOX inhibitor project, primary screen (AID 1161). To be noted: HEK293-NOX5, ionomycin, 45 min, higher = more signal.
A short description of test [11]: compound effects on lung adenocarcinoma cell viability – A549, calcein-AM fluorescence, 48 h, basal, profiling panel (AID 1162). Note: test concentration not given here. To be noted: higher = more signal.
Test [12] is described as follows: compound effects on differentiated 3T3-L1 adipocyte viability – cell-based, 3T3-L1 adipocytes, calcein-AM fluorescence, 48 h, basal, profiling panel (AID 1163). Note: test concentration not given here. To be noted: 3T3-L1 adipocytes viability, higher = more signal.
Test [13] can be described thus: compound effects on hepatocellular carcinoma cell viability – HepG2, calcein-AM fluorescence, 48 h, basal, profiling panel (AID 1164). Note: test concentration not given here. The settings on record: higher = more signal.
Test [14] is described as follows: compound effects on multiple myeloma cell viability – MM1S, calcein-AM fluorescence, 48 h, basal, profiling panel (AID 1165).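 Note: viability of MM1S multiple myeloma cells under basal unstimulated conditions; test concentration not given here.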 To be noted: higher = more signal.
Test [15] in a line: calcein-AM signal in unstimulated myeloma cells – cell-based, calcein-AM fluorescence, 48 h, PK04 Diversity Set, profiling panel (AID 1166).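 Note: cells grown under basal conditions without added stimulus; test concentration not given here.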 To be noted: RPMI8226 myeloma viability, higher = more signal.
Test [16] in a line: JC-1 mitochondrial signal, unstimulated HepG2 cells – cell-based, JC-1 fluorescence, 24 h, 100 nL compound, profiling panel (AID 1167). Note: test concentration not given here. To be noted: HepG2 mitochondrial potential, higher = more signal.
Test [17] in a line: JC-1 mitochondrial signal, unstimulated adipocytes – cell-based, JC-1 fluorescence, 3T3-L1 adipocytes, 24 h, 100 nL compound, profiling panel (AID 1168). Note: test concentration not given here. The settings on record: JC-1 mitochondrial fluorescence, higher = more signal, called active from +8 up or from −8 down.
A short description of test [18]: JC-1 mitochondrial signal, unstimulated myeloma cells – cell-based, JC-1 fluorescence, RPMI8226, 24 h, 100 nL compound, profiling panel (AID 1169). Note: test concentration not given here. The settings on record: JC-1 mitochondrial potential fluorescence, higher = more signal.
Test [19] is described as follows: JC-1 mitochondrial signal, unstimulated MM1S myeloma – cell-based, JC-1 fluorescence, 24 h, 100 nL compound, profiling panel (AID 1170). Note: test concentration not given here. To be noted: MM1S mitochondrial potential, higher = more signal.
Test [20] is described as follows: resazurin metabolic signal in A549 cells – cell-based, resazurin fluorescence, 24 h, PK04 Diversity Set, profiling panel (AID 1171). Note: test concentration not given here. The settings on record: A549 viability, higher = more signal, called active from +8 up or from −8 down. (In general: The colour change of resazurin is a common sign of viable cells or microbes.)

Sequence of NADPH oxidase 5 (Homo sapiens) (Q96PH1 whole entry, looked up): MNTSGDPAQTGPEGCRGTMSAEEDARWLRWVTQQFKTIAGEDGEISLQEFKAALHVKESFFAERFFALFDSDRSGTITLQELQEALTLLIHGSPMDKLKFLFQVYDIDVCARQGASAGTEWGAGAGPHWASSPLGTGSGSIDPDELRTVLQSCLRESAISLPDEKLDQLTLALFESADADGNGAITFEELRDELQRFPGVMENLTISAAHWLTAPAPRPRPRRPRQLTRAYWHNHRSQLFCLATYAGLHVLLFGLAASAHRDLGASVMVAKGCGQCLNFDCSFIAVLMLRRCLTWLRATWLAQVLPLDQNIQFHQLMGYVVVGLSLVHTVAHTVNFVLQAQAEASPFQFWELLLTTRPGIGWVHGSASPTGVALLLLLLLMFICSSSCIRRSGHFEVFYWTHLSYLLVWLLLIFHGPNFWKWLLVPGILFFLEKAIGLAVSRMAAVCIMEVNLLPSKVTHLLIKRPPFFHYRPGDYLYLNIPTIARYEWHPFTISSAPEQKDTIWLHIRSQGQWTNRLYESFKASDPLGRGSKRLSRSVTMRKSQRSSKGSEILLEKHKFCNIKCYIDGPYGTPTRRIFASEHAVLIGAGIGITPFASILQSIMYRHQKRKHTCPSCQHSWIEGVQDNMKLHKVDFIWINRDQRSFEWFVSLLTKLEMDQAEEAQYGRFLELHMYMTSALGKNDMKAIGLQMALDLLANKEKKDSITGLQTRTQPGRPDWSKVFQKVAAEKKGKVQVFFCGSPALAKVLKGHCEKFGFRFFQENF
Sequence of NADPH oxidase 2 (Homo sapiens) (P04839 whole entry, looked up): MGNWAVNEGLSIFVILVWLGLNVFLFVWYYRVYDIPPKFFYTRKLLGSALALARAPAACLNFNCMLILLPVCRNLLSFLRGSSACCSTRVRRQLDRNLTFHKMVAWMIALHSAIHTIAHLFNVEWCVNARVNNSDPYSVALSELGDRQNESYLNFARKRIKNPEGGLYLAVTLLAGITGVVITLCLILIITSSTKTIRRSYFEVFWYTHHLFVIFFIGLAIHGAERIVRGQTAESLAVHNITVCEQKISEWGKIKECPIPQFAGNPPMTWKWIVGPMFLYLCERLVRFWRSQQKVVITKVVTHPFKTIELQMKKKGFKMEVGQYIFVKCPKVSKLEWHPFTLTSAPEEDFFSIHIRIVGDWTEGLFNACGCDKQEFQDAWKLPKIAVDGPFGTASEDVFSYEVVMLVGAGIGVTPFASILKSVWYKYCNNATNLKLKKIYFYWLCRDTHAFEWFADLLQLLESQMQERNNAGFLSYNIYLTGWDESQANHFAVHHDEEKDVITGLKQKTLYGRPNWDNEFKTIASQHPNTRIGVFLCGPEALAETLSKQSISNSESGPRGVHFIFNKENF
Sequence of NADPH oxidase 4 (Homo sapiens) (Q9NPH5 whole entry, looked up): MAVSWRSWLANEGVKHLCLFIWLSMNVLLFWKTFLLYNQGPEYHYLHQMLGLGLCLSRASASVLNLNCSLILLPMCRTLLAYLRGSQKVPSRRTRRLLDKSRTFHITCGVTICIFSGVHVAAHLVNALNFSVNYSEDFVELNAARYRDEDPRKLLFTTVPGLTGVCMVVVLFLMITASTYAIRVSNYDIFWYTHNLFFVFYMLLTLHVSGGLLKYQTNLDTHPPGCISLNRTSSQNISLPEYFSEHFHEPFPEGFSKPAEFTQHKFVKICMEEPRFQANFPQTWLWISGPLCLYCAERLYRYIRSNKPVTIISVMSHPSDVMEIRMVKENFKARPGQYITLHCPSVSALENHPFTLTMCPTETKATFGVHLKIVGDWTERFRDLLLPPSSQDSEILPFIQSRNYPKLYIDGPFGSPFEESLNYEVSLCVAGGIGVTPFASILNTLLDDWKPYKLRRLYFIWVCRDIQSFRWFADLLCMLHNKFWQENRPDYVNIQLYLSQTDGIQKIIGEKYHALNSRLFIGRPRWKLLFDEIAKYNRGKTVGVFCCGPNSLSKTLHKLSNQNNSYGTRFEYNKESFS

As to `COC(=O)[C@@H]1CC[C@H](C)[C@@H](c2ccc(C)cc2)N1C(=O)c1ccc(C=NOC[C@@H](O)COCc2ccco2)cc1`, the z-score in test [1] was 1.06 (inactive); in test [3] it was 5.79 (inactive); in test [4], 0.944 (inactive); in test [5] it was -0.0224 (inactive); in test [6] it was 1.05 (inactive); in [7], -1.05. Also, the z-score in test [8] is -0.0479 (inactive); in [9] it was -0.0106 (inactive); in [10] it was 0.254; in test [11] it was -0.181; in test [12], 0.346; in test [13], -0.807. The z-score was -1.32 in [14]; -1.46 in [15]; -2.38 in test [16]; -0.747 (inactive) in [17]; 0.304 in test [18]; -0.352 in [19]. Moreover, the z-score in test [20] is -0.45 (inactive). Besides, in test [2], the composite z-score is -0.255.

Regarding `CC(C)NC(=O)[C@@]1(c2ccc([N+](=O)[O-])cc2)CC(=O)N(CC23CC4CC(CC(C4)C2)C3)[C@@H]1c1ccc(CO)cc1I`, the z-score was -0.805 (inactive) in test [1]; 18.8 (active) in test [3]; 5.45 (inactive) in test [4]; 1.59 (inactive) in test [5]; 1.28 (inactive) in test [6]; 0.018 in [7]. The z-score was 2.19 (inactive) in test [8]; 0.215 (inactive) in [9]; 1.35 in test [10]; -1.58 in test [11]; 0.58 in test [12]; -4.89 in test [13]. For the same compound, the z-score in [14] is -3.8; in [15], -4.29; in [16] it was 0.421; in test [17] it was 0.402 (inactive); in [18] it was -0.929; in test [19], -2.08. The z-score in [20] was -3.65 (inactive). Also, the composite z-score in [2] amounted to 0.167.

Regarding `COc1ccc(O[C@H]2C=C[C@@H](c3ccccc3)O[C@@H]2CON=C[C@@H](C)[C@H](OCc2ccccc2)C(C)C)cc1`, the z-score is 0.302 (inactive) in [1]; 2.08 (inactive) in test [3]; 0.98 (inactive) in test [4]; 0.422 (inactive) in test [5]; 0.319 (inactive) in test [6]; 0.831 in test [7]. The z-score in test [8] is -0.734 (inactive); in test [9], 0.877 (inactive); in [10] it was -0.165; in [11], 0.688; in [12], -0.106; in [13], 1.7. Further, the z-score was 0.553 in [14]; -0.903 in test [15]; 0.46 in test [16]; 0.732 (inactive) in test [17]; -0.0803 in test [18]; -0.486 in test [19]. The z-score in [20] was -0.463 (inactive). The compound further displayed a composite z-score in [2] of -0.246.

With `C[N+](C)(C)CCCCCCNC(=O)[C@@H]1C[C@@H]2C(=O)N3CCC[C@H]3C(=O)N2[C@@H]1c1cccc(OCCO)c1`, the z-score in [1] was 0.733 (inactive); in test [3], 5.3 (inactive); in test [4], 0.679 (inactive); in test [5], 1.45 (inactive); in [6] it was 0.277 (inactive); in test [7] it was 0.0239. For the same compound, the z-score in test [8] was 0.15 (inactive); in test [9], 0.982 (inactive); in [10] it was 1.49; in test [11], -0.465; in test [12], -0.0317; in test [13] it was -1.92. For the same compound, the z-score is 0.826 in test [14]; 0.844 in test [15]; -1.08 in [16]; 0.217 (inactive) in test [17]; -0.00411 in test [18]; -1.03 in [19]. The z-score in test [20] is 1.12 (inactive). The composite z-score in [2] is 0.388.
